In the supplement of paper PMC11417369:
± gives the standard deviation of the averaged measurements. Whole data set: some 25,000 sequences, median “ln(normalized median fluorescence intensity)” near 10, cut for the highest 2% near 12. For the sample, the highest values were picked, then their nearest neighbours and some sequences at random.

What follows are sequences tested on PfAP2-G AP2 domain (GST-tagged) (assay: gcPBM binding intensity (ln(normalized median fluorescence intensity)); higher = stronger DNA binding).
Method in brief: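 Probes on an Agilent 4 × 180k array were primer-extended, double-stranded and 36 bp long, taken from intergenic genomic regions, with negative controls added. GST-tagged P. falciparum DNA-binding domains from E. coli, about 25 μg on average, were applied to the array for 1 h in 1× PBS containing 1% milk, 0.2 mg/ml BSA, 0.5% salmon testes DNA and 0.03% Triton X-100. Binding intensity, obtained after Alexa488 anti-GST antibody detection and a 488 nm scan, is the highest Masliner-normalised natural-log median intensity across replicate spots of either probe orientation.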

| Sequence | gcPBM binding intensity (ln) |
| --- | --- |
| AATGTTTATTTTGTTTGTACATAAAATGAATAAAAT [XGTACX_site1456] | 11.1 ± 0.77 |
| ATTTTTTTACTGCAACCATATTTTTCCCTTTTATTC [CACACA_negctrl_site1282] | 10.12 ± 0.085 |
| TTATATTTTTACAAGAGTACATATATATATATATAT [XGTACX_site5383] | 11.4 ± 1.1 |
| TATTATAATTTTATATGTACACATATATAAATATAT [XGTACX_site4054] | 11.4 ± 1.1 |
| TTTTTTTTTTTTGGTAGTACATAAATATTTTATGGA [XGTACX_site6851] | 12 ± 1.7 |
| ATTATTTATTATTTCTGTACGTATAAAAATAACATT [XGTACX_site1671] | 11.7 ± 1.1 |
| ATCATATGTATGGTGGTGCATTATGCATGAATTTTA [GTGCAC_site9798] | 10.1 ± 0.18 |
| ATTATATTATATATATGTACATATATATATCATAAT [XGTACX_site1] | 11.1 ± 0.66 |
| CTTATTTAAGAGTATGAACACACATCATACACATAT [CACACA_site9205] | 10.3 ± 0.23 |
| TTACATATTTTTTAACGTACATAAATATATATGTAT [XGTACX_site8406] | 11.4 ± 0.79 |
| CATTAATATATATATACATGCACGTTTTAAAAAAAA [TGCATGCA_site875] | 10.1 ± 0.23 |
| TTTTATAAATATTTTTGTACACATTTAAATATTATT [XGTACX_site4973] | 11.3 ± 0.59 |
| ATGACATATAAATATACACACATACGTAAGTATATT [CACACA_site5058] | 9.96 ± 0.11 |
| ATTTTTTTTTAATGCAAAAGGTGATGATCGGTCATA [CACACA_negctrl_site959] | 10.2 ± 0.35 |
| CATATAAAAATGTGCACACACACACCCATATATATT [CACACA_site1526] | 10.4 ± 0.41 |
| AAACGATTAATGTGTACACACATAGTTATAAACATA [CACACA_site7073] | 11.7 ± 1.2 |
| CATATAATATAATTATGTACATATATAATAATATAC [XGTACX_site5278] | 11.2 ± 0.69 |
| ATTTATTTTGTTGTTGTTTTTATTTGATTGTTTTAT [CACACA_negctrl_site1275] | 9.785 ± 0.007 |
| TATATATATATGTGTACACAATTTATCTGTATTTAT [CACACA_site5945] | 11.8 ± 0.93 |
| TAATGACAATAAAAATAAATAAATAAAAAAAAAAAA [TGCATGCA_negctrl_site321] | 9.51 ± 0.59 |
| AAAATTTTTTACTTTACACACATTTTGTATATTTTG [CACACA_site1730] | 9.98 ± 0.23 |
| TATATAAAAATATGTTGTACGCATTTATAAATATAT [XGTACX_site3758] | 11.6 ± 0.98 |
| TTAAGTAGTACATACACACACATATACAAAAAGAAA [CACACA_site3972] | 11.7 ± 1.2 |
| TATTTTTTTAATAACTGTACTTTTTTGTCAAATGGA [XGTACX_site4179] | 11.7 ± 1.2 |
| CTTTGGTTATAACACACATGCACACGTAAATAAATA [TGCATGCA_site976] | 10.5 ± 0.25 |

| Sequence | gcPBM binding intensity (ln) |
| --- | --- |
| AAATAAGAAAAAGCGCGTACACATAACATTTTTATA [XGTACX_site8807] | 11.7 ± 0.93 |
| AAATAAAGAAATATATGTACATATATATATATATAT [XGTACX_site5131] | 11.3 ± 0.43 |
| TATTCGTGCAATAGTAGTACACTTAAAAATTATTCA [XGTACX_site269] | 11.6 ± 1.1 |
| ATATATATGGATGGACGTACGTATGTATGTAATTTC [XGTACX_site4135] | 11.3 ± 0.64 |
| AATTTCAATTTCTGTTGTACACTTTTTAATAGTAAA [XGTACX_site4085] | 11.4 ± 0.88 |
| GACAAATTATTGTGTACACAATATTATTATATATAC [CACACA_site6020] | 11.6 ± 0.89 |
| TAAGGTTCATTAAAGTGTACACATAAATACCGTAAC [XGTACX_site8212] | 11.6 ± 0.95 |
| TATATTATGACCACCACACACCTATACACATAACAT [CACACA_site7199] | 11.4 ± 0.91 |
| TATATCTGTAAATGCACACATATGTGGATATACTTA [CACACA_site5013] | 10.1 |
| ATATTTATTTATTTATGTACGCACACAGTTGATATT [XGTACX_site5808] | 11.7 ± 1 |
| TATTGTATTTAATAAACACACAATATTAAAAATATA [CACACA_site4725] | 9.91 ± 0.16 |
| ATATATGTGTATGTATGTACTTATATTTTTTTTTAT [XGTACX_site1733] | 11.2 ± 0.78 |
| TTAATATATTATATTTGTACATATATATATATACAA [XGTACX_site4798] | 10.9 ± 0.62 |
| AAGAAATATATATATATATATATATATATATATGTA [TGCATGCA_negctrl_site442] | 9.67 ± 0.16 |
| TGTAGTTTTTATTTATGTACGCATAACATAATTTAA [XGTACX_site104] | 11.6 ± 0.7 |
| TAAAAATAAAGAAAATGTACATAAATAATAATACAT [XGTACX_site2278] | 11.2 ± 0.69 |
| TTGGTGGATAAATTTACACACAATAATTTTCGTTCA [CACACA_site467] | 10 ± 0.14 |
| TATATATTCATGTGTACACACAAAAAAAAATAAAGT [CACACA_site2207] | 11.7 ± 0.9 |
| TAAACAGATATATTTTGTACATATTGTATATTTTGT [XGTACX_site713] | 10.6 ± 0.28 |
| TATACAATATTTATAACACACATATTTATATAAACT [CACACA_site6932] | 9.885 ± 0.078 |
| GTATGTATATTTATCTGTACATATTTATGTATTCTT [XGTACX_site2112] | 11.2 ± 0.64 |
| GTAATATTATATAGTTGTACTTTTTTTTTATTATAT [XGTACX_site483] | 11.5 ± 1 |
| AATTCATTTTACCCATGTACACAATTATATTTTATA [XGTACX_site4127] | 11.6 ± 0.83 |
| TTTTTGTTTGAACACTGTACGTATAAATATAAAAGT [XGTACX_site6476] | 11.7 ± 0.84 |
| ATAGTATTTTTTATTACACACAAATAAAAAGAAAAA [CACACA_site2087] | 10.2 ± 0.26 |
